Reference: PubChem BioAssay (EPA / NIEHS)
Activity calls are given as the source filed them. The calls were made as follows: active = hit-call score of the fitted dose curve at least 0.9, where 1 is the maximum; inactive = score below 0.9.

Tests used:
[1] = ATG_M_61_CIS: Attagene CIS-FACTORIAL HepG2 Assay for M61 Transcription Factor (Internal Marker) (AID 2282937); conditions: HepG2 Attagene CIS-FACTORIAL M61 internal marker reporter; actives raise or lower the signal
Outline: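 Cells were transfected with reporter units under cis-regulatory promoters, treated with chemicals for 24 h, then lysed for RNA. Reporter transcripts were quantified by RT-PCR and capillary electrophoresis, and activity was fitted bidirectionally against DMSO.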

[2] = ATG_EGR_CIS: Attagene CIS-FACTORIAL HepG2 Assay for human Early Growth Response 1 (EGR1) (AID 2282938); conditions: HepG2 Attagene CIS-FACTORIAL EGR reporter mRNA; actives raise or lower the signal
Outline: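 Endogenous TF activity in HepG2 liver cells was gauged through cis-promoter reporter constructs transiently transfected. After 24 h dosing, reporter mRNA was quantified by RT-PCR and capillary electrophoresis, and curves fitted in both directions versus DMSO.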

[3] = ATG_M_19_CIS: Attagene CIS-FACTORIAL HepG2 Assay for M19 Transcription Factor (Internal Marker) (AID 2282939); conditions: HepG2 Attagene CIS-FACTORIAL M19 internal marker reporter; actives raise or lower the signal
Outline: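 Internal marker readout, fitted in both directions against DMSO, from HepG2 cells carrying transfected cis-element reporter constructs; RT-PCR and capillary electrophoresis of reporter mRNA after 24 h exposure.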

[4] = ATG_Ets_CIS: Attagene CIS-FACTORIAL HepG2 Assay for human Erythroblast Transformation Specific (ETS) (AID 2282941); conditions: HepG2 ETS cis-reporter transcription, actives raise or lower the signal
Outline: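 After transient cis-reporter transfection, HepG2 cells receive test chemical for 24 h. Reporter mRNA levels, measured by RT-PCR and capillary electrophoresis fluorescence, are analysed bidirectionally relative to the DMSO baseline.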

[5] = biological target: Hepatocyte nuclear factor 3-beta (Homo sapiens) (UniProt Q9Y261); experiment: ATG_FoxA2_CIS: Attagene CIS-FACTORIAL HepG2 Assay for human Forkhead box A2 (FOXA2) (AID 2282942); conditions: HepG2 cis-reporter transcription factor activity, 24 h; actives raise or lower the signal
Outline: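 Endogenous transcription factor activity was read in HepG2 cells carrying transiently transfected cis-promoter reporter units. After 24 h dosing, reporter mRNA was quantified by RT-PCR and capillary electrophoresis, and values fitted bidirectionally versus DMSO.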

[6] = ATG_FoxO_CIS: Attagene CIS-FACTORIAL HepG2 Assay for human Forkhead box O (FoxO) (AID 2282943); conditions: HepG2 Attagene cis-reporter, FoxO element, mRNA; actives raise or lower the signal
Outline: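 HepG2, transient MRTU transfection (cis element, endogenous TFs). Dose 24 h. TriZol RNA → oligo(dT) RT → PCR → 6-FAM primer extension → HpaI cut → CE. Gain/loss vs DMSO.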

[7] = ATG_GATA_CIS: Attagene CIS-FACTORIAL HepG2 Assay for human GATA Binding Protein (AID 2282944); conditions: HepG2 GATA cis-element reporter, Attagene multiplex mRNA; actives raise or lower the signal
Outline: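 Reporter transcripts from a GATA cis-regulated unit, among multiplexed reporters in transfected HepG2 cells, were measured by RT-PCR with capillary electrophoresis after 24 h dosing. Induction or loss scored relative to DMSO.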

[8] = ATG_GLI_CIS: Attagene CIS-FACTORIAL HepG2 Assay for human Zinc Finger Protein GLI1 (AID 2282945); conditions: HepG2, Attagene cis-factorial reporter mRNA, GLI element; actives raise or lower the signal
Outline: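 Bidirectional curve fits relative to DMSO, using reporter mRNA levels from RT-PCR plus capillary electrophoresis. Cells were HepG2 transiently carrying cis-regulated reporter constructs, harvested 24 h after dosing.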

[9] = biological target: Bile acid receptor (Homo sapiens) (UniProt Q96RI1); experiment: ATG_IR1_CIS: Attagene CIS-FACTORIAL HepG2 Assay for human Nuclear Receptor Subfamily 1 Group H Member 4 (NR1H4), IR1 submotif (AID 2282946); conditions: IR1 reporter transcription, actives raise or lower the signal
Outline: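 Cells (human HepG2) carry transiently transfected cis-promoter reporter transcription units. Compounds are incubated 24 h, total RNA is reverse-transcribed and amplified, and labelled fragments are resolved by capillary electrophoresis. Curves use DMSO as baseline.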

[10] = ATG_GRE_CIS: Attagene CIS-FACTORIAL HepG2 Assay for human Glucocorticoid Response Elements (GRE) (AID 2282947); conditions: HepG2 GRE cis-reporter, Attagene multiplex mRNA; actives raise or lower the signal
Outline: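 Transient MRTU transfection of human HepG2 liver cells; cis-regulated reporters report endogenous factors. 24 h dosing → RNA isolation → RT-PCR → 6-FAM primer extension → HpaI cut → CE fragment analysis. Bidirectional fit, DMSO negative control.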

[11] = ATG_ISRE_CIS: Attagene CIS-FACTORIAL HepG2 Assay for human Interferon Regulatory Factor 1 (IRF1) binding to an Interferon-Stimulated Response Element (ISRE) (AID 2282948); conditions: HepG2 ISRE cis-reporter (Attagene), mRNA transcription readout; actives raise or lower the signal
Outline: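 Quantitation relies on labelled RT-PCR fragments separated by capillary electrophoresis. Human HepG2 cells bearing cis-promoter reporter constructs were treated 24 h; DMSO served as baseline for bidirectional fitting.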

[12] = ATG_M_32_CIS: Attagene CIS-FACTORIAL HepG2 Assay for M32 Transcription Factor (Internal Marker) (AID 2282949); conditions: HepG2 Attagene cis-factorial M32 reporter, mRNA; actives raise or lower the signal;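 also: background control marker of the multiplexed CIS panel rather than a real target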
Outline: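 HepG2 cells transiently transfected with multiplexed cis-regulated reporter units, dosed 24 h. Reporter mRNA quantified by RT-PCR, 6-FAM labelling, HpaI digestion and capillary electrophoresis; bidirectional fit vs DMSO.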

[13] = ATG_M_06_CIS: Attagene CIS-FACTORIAL HepG2 Assay for M06 Transcription Factor (Internal Marker) (AID 2282950); conditions: HepG2 Attagene CIS-FACTORIAL M06 internal marker reporter; actives raise or lower the signal
Outline: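 Serves as a background control readout. Transfected HepG2 exposed to compounds for 24 h, then reporter transcripts quantified by fluorescent RT-PCR and capillary electrophoresis. Both directions fitted against DMSO baseline.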

[14] = biological target: Hypoxia-inducible factor 1-alpha (Homo sapiens) (UniProt Q16665); experiment: ATG_HIF1a_CIS: Attagene CIS-FACTORIAL HepG2 Assay for human Hypoxia Inducible Factor 1 (HIF1A) (AID 2282951); conditions: HepG2 Attagene cis-factorial HIF1a reporter transcription; actives raise or lower the signal
Outline: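 Measures endogenous transcription-factor activity through cis-regulated reporter mRNA in HepG2. Cells dosed 24 h; transcripts quantified by RT-PCR with 6-FAM-labelled products separated by capillary electrophoresis; DMSO serves as negative control.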

[15] = biological target: Hepatocyte nuclear factor 6 (Homo sapiens) (UniProt Q9UBC0); experiment: ATG_HNF6_CIS: Attagene CIS-FACTORIAL HepG2 Assay for human Hepatocyte Nuclear Factor 6 (HNF6) (AID 2282952); conditions: HepG2 Attagene cis-factorial HNF6 reporter transcription; actives raise or lower the signal
Outline: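 HepG2, transient MRTU transfection (cis promoters); 24 h chemical exposure; total RNA → oligo(dT) RT → PCR → 6-FAM labelling → HpaI cut → CE; bidirectional fit vs DMSO.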

[16] = biological target: Heat shock factor protein 1 (Homo sapiens) (UniProt Q00613); experiment: ATG_HSE_CIS: Attagene CIS-FACTORIAL HepG2 Assay for human Heat Shock Transcription Factor 1 (HSE) (AID 2282953); conditions: HepG2 HSE cis-reporter, Attagene RNA transcription; actives raise or lower the signal
Outline: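 Endogenous transcription factor activity in transiently transfected HepG2, read as reporter mRNA by RT-PCR with fluorescent capillary electrophoresis after 24 h. Gain or loss of signal fitted versus DMSO baseline.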

[17] = ATG_MRE_CIS: Attagene CIS-FACTORIAL HepG2 Assay for human Metal Responsive Element (MRE) (AID 2282954); conditions: HepG2 MRE cis-reporter transcription, Attagene multiplex; actives raise or lower the signal
Outline: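 Transient MRTU transfection of HepG2 (FuGene 6); 24 h dosing; total RNA → oligo(dT) RT, PCR, 6-FAM primer extension, HpaI cut, CE. Bidirectional fit vs DMSO.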

[18] = ATG_PBREM_CIS: Attagene CIS-FACTORIAL HepG2 Assay for human Phenobarbital-responsive Enhancer Module (PBREM) (AID 2282955); conditions: HepG2 PBREM cis-reporter, Attagene multiplexed transcription; actives raise or lower the signal
Outline: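 Fluorescence of labelled reporter cDNA fragments, resolved by capillary electrophoresis, gives mRNA induction in transfected HepG2 cells treated for 24 h; DMSO serves as negative control and baseline.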

Measured: AC50

Hepatocyte nuclear factor 6 (Homo sapiens), sequence (Q9UBC0 whole entry, looked up): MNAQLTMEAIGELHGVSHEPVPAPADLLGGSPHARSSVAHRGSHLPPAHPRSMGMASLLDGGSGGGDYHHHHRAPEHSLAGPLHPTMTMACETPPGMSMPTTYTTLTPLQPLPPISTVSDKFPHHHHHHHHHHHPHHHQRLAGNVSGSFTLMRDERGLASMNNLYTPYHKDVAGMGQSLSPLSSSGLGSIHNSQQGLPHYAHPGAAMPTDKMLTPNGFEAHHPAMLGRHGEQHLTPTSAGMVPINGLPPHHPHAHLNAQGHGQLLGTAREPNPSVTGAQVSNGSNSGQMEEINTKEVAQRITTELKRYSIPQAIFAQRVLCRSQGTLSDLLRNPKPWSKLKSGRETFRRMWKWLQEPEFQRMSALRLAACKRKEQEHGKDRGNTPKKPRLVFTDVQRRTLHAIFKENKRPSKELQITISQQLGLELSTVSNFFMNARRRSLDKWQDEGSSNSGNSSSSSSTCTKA
Heat shock factor protein 1 (Homo sapiens), sequence (Q00613 whole entry, looked up): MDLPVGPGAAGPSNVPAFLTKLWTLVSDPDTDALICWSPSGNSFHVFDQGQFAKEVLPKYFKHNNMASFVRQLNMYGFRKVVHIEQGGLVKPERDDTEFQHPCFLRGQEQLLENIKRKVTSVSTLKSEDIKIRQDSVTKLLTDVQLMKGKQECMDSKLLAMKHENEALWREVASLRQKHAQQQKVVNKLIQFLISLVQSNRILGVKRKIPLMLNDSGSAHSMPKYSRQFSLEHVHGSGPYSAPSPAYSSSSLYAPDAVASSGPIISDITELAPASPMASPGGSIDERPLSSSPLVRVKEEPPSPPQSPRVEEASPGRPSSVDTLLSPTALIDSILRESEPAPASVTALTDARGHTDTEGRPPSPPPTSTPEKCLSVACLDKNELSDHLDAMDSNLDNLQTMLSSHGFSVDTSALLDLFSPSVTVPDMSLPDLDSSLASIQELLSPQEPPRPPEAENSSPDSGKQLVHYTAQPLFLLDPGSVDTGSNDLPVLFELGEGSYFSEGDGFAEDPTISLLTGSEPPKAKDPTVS
Hepatocyte nuclear factor 3-beta (Homo sapiens), sequence (Q9Y261 whole entry, looked up): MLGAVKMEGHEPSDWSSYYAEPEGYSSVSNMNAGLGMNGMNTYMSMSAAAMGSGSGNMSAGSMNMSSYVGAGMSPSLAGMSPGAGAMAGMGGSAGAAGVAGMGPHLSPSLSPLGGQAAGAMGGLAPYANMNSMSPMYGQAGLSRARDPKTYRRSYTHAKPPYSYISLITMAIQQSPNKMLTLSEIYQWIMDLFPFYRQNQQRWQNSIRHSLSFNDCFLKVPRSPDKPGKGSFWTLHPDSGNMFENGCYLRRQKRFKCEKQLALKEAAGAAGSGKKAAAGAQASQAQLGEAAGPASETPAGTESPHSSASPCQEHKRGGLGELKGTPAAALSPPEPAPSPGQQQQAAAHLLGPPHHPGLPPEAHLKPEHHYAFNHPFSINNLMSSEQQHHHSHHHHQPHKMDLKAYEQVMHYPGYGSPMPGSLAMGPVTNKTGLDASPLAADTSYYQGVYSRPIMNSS
Bile acid receptor (Homo sapiens), sequence (Q96RI1 whole entry, looked up, the tested form may be a part): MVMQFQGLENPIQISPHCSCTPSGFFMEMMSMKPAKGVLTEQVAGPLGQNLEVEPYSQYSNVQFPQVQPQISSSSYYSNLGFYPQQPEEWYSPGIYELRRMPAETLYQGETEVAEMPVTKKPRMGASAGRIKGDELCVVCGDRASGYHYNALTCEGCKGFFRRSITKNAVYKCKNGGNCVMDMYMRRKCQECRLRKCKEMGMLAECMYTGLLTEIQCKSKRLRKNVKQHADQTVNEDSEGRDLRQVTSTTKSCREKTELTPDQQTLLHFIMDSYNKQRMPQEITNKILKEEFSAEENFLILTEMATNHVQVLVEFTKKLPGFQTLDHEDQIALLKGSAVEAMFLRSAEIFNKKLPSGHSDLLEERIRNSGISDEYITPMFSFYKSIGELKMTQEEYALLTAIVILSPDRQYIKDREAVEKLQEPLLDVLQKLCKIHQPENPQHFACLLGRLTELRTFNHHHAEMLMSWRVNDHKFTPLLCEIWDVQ
Hypoxia-inducible factor 1-alpha (Homo sapiens), sequence (Q16665 whole entry, looked up): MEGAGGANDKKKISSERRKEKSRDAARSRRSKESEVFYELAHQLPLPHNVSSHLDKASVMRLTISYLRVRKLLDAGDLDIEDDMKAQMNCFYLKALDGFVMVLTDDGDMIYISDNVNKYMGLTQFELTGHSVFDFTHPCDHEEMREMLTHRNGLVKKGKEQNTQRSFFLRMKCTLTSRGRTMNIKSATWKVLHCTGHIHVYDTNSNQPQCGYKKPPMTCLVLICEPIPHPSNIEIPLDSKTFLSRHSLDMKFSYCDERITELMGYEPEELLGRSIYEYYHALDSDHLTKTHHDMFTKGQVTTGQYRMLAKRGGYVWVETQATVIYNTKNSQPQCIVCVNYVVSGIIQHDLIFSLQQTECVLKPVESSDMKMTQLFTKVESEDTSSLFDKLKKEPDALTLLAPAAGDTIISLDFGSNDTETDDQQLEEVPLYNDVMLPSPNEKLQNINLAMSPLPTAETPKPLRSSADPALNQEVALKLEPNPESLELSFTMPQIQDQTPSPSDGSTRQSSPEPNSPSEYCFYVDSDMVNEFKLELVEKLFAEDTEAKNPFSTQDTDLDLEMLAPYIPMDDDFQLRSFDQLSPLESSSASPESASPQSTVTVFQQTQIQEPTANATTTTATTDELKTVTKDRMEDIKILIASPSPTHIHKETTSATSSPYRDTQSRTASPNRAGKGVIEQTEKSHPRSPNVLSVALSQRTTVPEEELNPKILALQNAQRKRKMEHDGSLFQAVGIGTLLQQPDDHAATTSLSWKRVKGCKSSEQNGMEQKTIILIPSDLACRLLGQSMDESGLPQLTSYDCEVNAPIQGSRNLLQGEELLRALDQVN

CC(C)C[C@H](NC(=O)OCC1c2ccccc2-c2ccccc21)C(=O)O
inactive: all assays above

CCOCCOCCOCC
not listed: [9] | [10]
inactive: all other assays above

NCc1ccco1
not listed: [15]
inactive: all other assays above

CCc1ncc(C)[nH]1
not listed: [8]
inactive: all other assays above

CCOC(=O)COC(=O)c1cc(Oc2ccc(C(F)(F)F)cc2Cl)ccc1[N+](=O)[O-]
not listed: [1] | [3] | [10]
inactive: all other assays above

C=C(C)CNCC
not listed: [9] | [10]
inactive: all other assays above

O=C1OC2(c3ccccc31)c1ccc(O)c(Br)c1Oc1c2ccc(O)c1Br
active: [18] 35.3 µM
not listed: [8]
inactive: all other assays above
